Inhibition data for 100 compounds are collected here from PubChem BioAssay AID746 (The Scripps Research Institute Molecular Screening Center, 2007).

As usually defined, the inhibition is the change of the read-out against control, counted positive when it falls.

Out of some 60,000 compounds screened, about 370 (0.62%) were called active. The entries come from a sample that favours actives as a whole. A number with no mark means an inactive call. Rule as the data show it: active = inhibition above about 17%; inactive = the rest.

Chain of Mitogen-activated protein kinase 10 (Homo sapiens) (P53779 whole entry, looked up): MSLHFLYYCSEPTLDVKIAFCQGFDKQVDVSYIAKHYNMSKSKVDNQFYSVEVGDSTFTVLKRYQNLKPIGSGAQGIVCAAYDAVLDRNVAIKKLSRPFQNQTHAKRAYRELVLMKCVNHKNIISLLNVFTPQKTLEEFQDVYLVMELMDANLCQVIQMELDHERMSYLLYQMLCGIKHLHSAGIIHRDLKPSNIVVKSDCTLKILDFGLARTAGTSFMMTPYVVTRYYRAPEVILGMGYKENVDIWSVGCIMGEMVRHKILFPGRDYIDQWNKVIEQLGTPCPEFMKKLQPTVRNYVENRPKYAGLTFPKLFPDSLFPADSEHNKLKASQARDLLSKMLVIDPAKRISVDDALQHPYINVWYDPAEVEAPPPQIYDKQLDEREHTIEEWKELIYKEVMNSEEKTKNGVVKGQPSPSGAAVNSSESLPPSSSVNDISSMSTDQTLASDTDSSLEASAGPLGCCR

This test has as its target Mitogen-activated protein kinase 10 (Homo sapiens) (UniProt P53779). The test can be described thus: JNK3 kinase activity inhibitors, primary screen, biochemical, human, purified enzyme (AID 746).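 Also: 0% = DMSO and 100% = reference inhibitor.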 Particulars: HTS, at 8 µM, active compounds read high.
Consider `CC(C)CC(=O)N=C1SC2CS(=O)(=O)CC2N1CCc1ccccc1` (stereo not given), for which the inhibition was -1.83%. With `O=C(NCCN1CCOCC1)c1c(F)c(F)c(F)c(F)c1F`, the inhibition is 7.3%. The value for `CCOC(=O)N1CCN(C(=O)CSc2ccc(Cl)cc2)CC1` was -3.08%; that for `COc1ccc(N2CCN(Cc3cc(=O)oc4ccc5ccccc5c34)CC2)cc1` was 11.2%; that for `COC(=O)c1[nH]c2ccccc2c1NS(=O)(=O)c1ccc(OC)cc1OC` was 2.86%. The value for `CCOC(=O)c1cc2sccc2n1Cc1ccc(C#N)cc1` was 4.65%. The value for `CC12CN(Cc3ccccc3)CC(C)(CN(Cc3ccccc3)C1)C2=NO` was 1.42%; that for `CCN(CC)P(=O)(/C(Cl)=C\Nc1c(C)n(C)n(-c2ccccc2)c1=O)N(CC)CC` was 4.4%; that for `COc1c(O)cccc1-c1nnn(CCC(=O)OCC(=O)c2ccccc2)n1` was 0.11%. With `CCOC(=O)CC1C(=O)NCCN1C(=O)COc1ccc(Br)cc1C` (stereo not given), the inhibition is 1.6%.

Consider `CSc1nsc(SC)c1NC(=O)OC1CCCCC1`, for which the inhibition was -12%. The value for `Oc1c(C(c2cccs2)N2CCN(c3ccc(F)cc3)CC2)sc2ncnn12` (stereo not given) was 1.85%; that for `CCOc1ccc(NS(=O)(=O)c2ccc(OCC(=O)NCCCOC)cc2)cc1` was -5.51%; that for `CCOc1ccc(C(=O)Nc2ccncc2)cc1` was 0.07%. The value for `CCC(C)Sc1nnc(-c2c[nH]c3ccccc23)n1CCOC` (stereo not given) was -1.71%. Take `CC(=O)c1c(C)n([O-])c2ccccc2[n+]1=O`: the inhibition was -1.64%. The value for `CCOc1ccc(CCNC(=O)C2CCN(c3ccc(N4CCOCC4)nn3)CC2)cc1OCC` was -3.01%.

On to `CCOC(=O)c1cccc(NC(=O)CCc2c(C)nc3ncnn3c2C)c1`, for which the inhibition was 4.2%. Take `CCCC(=O)N=c1sc2cccc(F)c2n1C`: the inhibition was -1.7%.

With `COc1ccc(C(=O)CSc2nccc(=O)[nH]2)cc1`, the inhibition was -1.11%.

`Cc1ccc(C(=O)COc2cccc(NC(=O)c3ccco3)c2)cc1`: the inhibition was 0.83%. The value for `O=C1c2ccccc2-c2ncnc3c(N4CCOCC4)cc(N4CCOCC4)c1c23` was -9.75%; that for `Cc1cn(COC/C=C/c2ccccc2)c(=O)[nH]c1=O` was -1.97%; that for `Cc1nc2ccccc2cc1O` was -3.12%.

Take `CCOC(=O)C1CCN(C(=O)COc2cc(C)c(Br)c(C)c2)CC1`: the inhibition was 6.51%. For `Cc1cc(C)c(S(=O)(=O)NCCCN2CCOCC2)cc1Br`, the inhibition is -5.01%. The value for `CC1=C(C)CC2C(=O)N(c3cccc4ccccc34)C(=O)C2C1` (stereo not given) was 0%. The value for `CCC(c1nnnn1C1CCCC1)N1CCN(C(=O)c2ccco2)CC1` (stereo not given) was -1.42%; that for `Fc1ccc(OCc2nn3c(Cn4nnc5ccccc54)nnc3s2)cc1` was -2.42%; that for `O=C(Cn1cnc2c(cnn2-c2ccccc2)c1=O)NCc1ccccc1` was 3.12%. The value for `Cc1cc(C(=O)N2CCN(c3ccccn3)CC2)c(C)o1` was 2.54%; that for `O/N=C(\c1ccc2c(c1)OCCO2)C1CCCCC1` was -1.18%; that for `COc1cc(C(=O)Nc2nccs2)cc(OC)c1OC` was 8.3%.

As to `Cc1cc(=O)n2c3c(cccc13)CCC2`, the inhibition is 6.82%. As for `COc1ccccc1-n1cnc2cc(NS(=O)(=O)c3ccccc3)ccc21`, the inhibition was 4.48%. The value for `CCOC(=O)c1ccc(Nc2cc(C)nc3nc(C)nn23)cc1` was -10.1%; that for `CN(C(=O)C1CCOC1)c1nnc(-c2cccnc2)s1` (stereo not given) was -0.13%; that for `CC(=O)N1CCN(c2ccc(NCc3ccc(C(C)C)cc3)cc2)CC1` was -4.46%. The value for `COc1cccc(-c2nc3n(n2)C(c2ccccc2Cl)C(C(N)=O)=C(C)N3)c1` (stereo not given) was 1.25%.

With `O=C(OC(C(=O)NC1CCCC1)c1ccc(F)cc1)c1ccno1` (stereo not given), the inhibition was -3.98%.

Take `COc1ccc(C)c2sc(=NC(=O)c3ccc(C#N)cc3)n(C)c12`: the inhibition is 1.99%. The value for `CNC(=O)c1nnn(-c2ccccc2)c1C(=O)NC` was -3.49%; that for `COc1ccc(O)c(C=Nc2cc(C)on2)c1` was 0.04%; that for `CCCOc1ccc(C2C(C(=O)c3ccc(C)o3)=C(O)C(=O)N2CCCn2ccnc2)cc1` (stereo not given) was 42.8% (active). The value for `COc1ccc(NC(C)=O)cc1NC(=O)CN1CCN(c2ccccn2)CC1` was 2.12%; that for `CCOC(=O)CNC(=O)CN1C(=O)CCSc2ccccc21` was -4.85%. As to `CC(=NCc1ccc2c(c1)OCO2)C1=C(O)c2ccccc2C1=O`, the inhibition is 12.4%.

For `CC(=O)Oc1ccc(C)cc1N1C(=O)c2ccc(C(=O)O)cc2C1=O`, the inhibition is 0.63%. The value for `CS(=O)(=O)N1CCCC(C(=O)N2CCOCC2)C1` (stereo not given) was 6.57%.

With `CCn1c(SCCC(C)C)nnc1-c1c[nH]c2ccccc12`, the inhibition is 2.85%. For `COc1ccc(-n2nc3c(c2NC(=O)Cc2cccc(C)c2)CS(=O)C3)cc1` (stereo not given), the inhibition is 1.83%. The value for `CC(=O)c1ccc(N2C(=NC(=O)C(C)C)SC3CS(=O)(=O)CC32)cc1` (stereo not given) was 3.06%; that for `CCSC1(SCC)N=C(N)C2(C#N)C(c3ccccc3)NC(C)=CC12C#N` (stereo not given) was 0.03%. The value for `CCN(CC)S(=O)(=O)c1cccc(C(=O)NCC(=O)OCC(=O)NCc2ccccc2)c1` was -1.17%. The value for `CC1CSc2nnc(CCc3ccccc3)n21` (stereo not given) was 16.5%; that for `O=C(COc1ncnc2ccccc12)NC(=O)NCc1ccccc1` was 1.94%.

Regarding `O=C(CSCc1cccs1)N1CCCC1`, the inhibition was 5.67%. For `CCN(c1ccccc1)S(=O)(=O)c1ccc(N)cc1`, the inhibition is 2.15%. The value for `COc1ccc2c(c1)C=CC1(O2)N(CCO)c2ccccc2C1(C)C` (stereo not given) was -1.22%; that for `COc1ccc(CCN(C)C(=O)C2CCCN(Cc3ccc(OC)c(OC)c3)C2)cc1OC` (stereo not given) was 4.04%; that for `NC(=O)C1(N2CCCCC2)CCN(C(=O)c2ccc(C#Cc3ccccc3)o2)CC1` was -2.13%. The value for `CCOC(=O)c1ccc(COC(=O)c2cc(=O)[nH]c3ccccc23)o1` was -6.13%; that for `CCCOC(=O)Nc1ccccc1C(N)=O` was -5.47%; that for `COc1ccc(COC(=O)c2n[nH]c3ccccc23)cc1F` was 54.8% (active). The value for `O=C(Nc1nsc(-c2ccccc2)n1)c1ccncc1` was 1.54%. `CN(C)/C=C1/C(=O)Nc2ccccc21`: the inhibition was -8.06%. The value for `Cn1c(=O)[nH]c(=O)c2c1nc(N1CCN(CCO)CC1)n2CCSc1nc2ccccc2s1` was -3.17%; that for `O=C(CSC1=NCCS1)Nc1nc(-c2ccccc2)cs1` was 0.48%; that for `CCN1CCN(C(=O)CN(C)S(=O)(=O)c2ccc(OC)cc2)CC1` was -5.84%. The value for `CC(=O)Oc1ccc(C(=O)Nc2nccs2)cc1` was 31.3% (active); that for `COc1ccccc1C(=O)N1CCN=C1SCc1cccnc1` was -7.75%; that for `Cn1cnc2c1c(=O)n(Cc1c(Cl)cccc1Cl)c(=O)n2C` was 2.26%. The value for `CCCN1Cc2cccc(C(=O)NCc3ccccc3)c2C1=O` was 19.8% (active); that for `CCn1nc(C(=O)OCC(=O)N2c3ccccc3CC2C)c2ccccc2c1=O` (stereo not given) was 1.01%; that for `CCN(CC)S(=O)(=O)c1ccc2nc(CSc3nnnn3-c3ccc(O)cc3)[nH]c2c1` was 8.62%.

In the case of `C=CCNC(=O)CSc1nc2sc(C)c(C)c2c(=O)[nH]1`, the inhibition is -0.43%. The value for `CCCC(=O)NC(C)C(c1cccs1)N1CCN(c2ccccc2)CC1` (stereo not given) was 0.41%; that for `O=C(COc1ccccc1)NCCc1nc2ccccc2[nH]1` was 5.21%; that for `Cc1cc(C(=O)O)c(S(C)(=O)=O)s1` was 0.82%. As to `CCOC(=O)c1c(NC(=O)c2cccs2)sc(C)c1C`, the inhibition is 6.19%. The value for `O=C(C1CCC1)N1CCc2cc(S(=O)(=O)NCc3cccnc3)ccc21` was -6.87%; that for `CCOC(=O)c1sc2nc(CSCC(=O)OCc3ccc(C(=O)OC)o3)[nH]c(=O)c2c1C` was 0.98%.

For `CCCOc1ccc(C2c3c(oc4cc(C)c(C)cc4c3=O)C(=O)N2CCCN2CCOCC2)cc1` (stereo not given), the inhibition was 3.64%. Regarding `Cc1ccc2nc3n(c(=O)c2c1)CCC3`, the inhibition is -2.11%. The value for `COc1ccccc1Cc1nc(-c2ccc(C)cc2)no1` was 4.84%; that for `O=P(O)(CP(=O)(c1ccccc1)c1ccccc1)c1ccccc1` was -5.23%; that for `CCOC(=O)C1CCN(C(=O)Nc2ccc(Cl)cc2)CC1` was 3.13%. The value for `CCCCOc1ccc(C(=O)NCc2ccco2)cc1` was 0.41%.

In the case of `CC1=C(C(N)=O)C(c2ccc3c(c2)OCO3)n2nc(-c3cccc(C)c3)nc2N1` (stereo not given), the inhibition is 5.86%. The value for `Cc1cc(N2CCCC2)n2nc(C)c(-c3ccccc3)c2n1` was -0.31%; that for `COCCN1Cc2cccc(C(=O)Nc3ccccc3OC)c2C1=O` was 2.47%; that for `COc1ccc(CCNC(=O)CCn2c(=O)oc3ccccc32)cc1OC` was -2.91%. The value for `COC(=O)c1cc(NC2c3ccccc3C(=O)N2c2ccc(Cl)cn2)cc(C(=O)OC)c1` (stereo not given) was 1.5%. The value for `O=S(N1CCCCCC1)C12CC3CC(CC(C3)C1)C2` (stereo not given) was 8.25%. In the case of `CC(CCc1ccccc1)NC(=O)c1ccc(Br)o1` (stereo not given), the inhibition is 3.4%. The value for `COC(=O)c1cc(Cl)c(NC(=O)c2ccco2)cc1OC` was -6.35%; that for `C=CCNc1nnc(SCC(=O)N2CCCCC2)c2ccccc12` was -2.85%.

For the compound `Cc1ccc2oc(=O)c3cnn(CC(=O)N4CCCCCC4)c3c2c1`, the inhibition was 0.73%. Consider `COC(=O)C(CC(=O)Nc1cc(C)ccc1C)Nc1ccccc1OC` (stereo not given), for which the inhibition is -2.33%. The value for `CCCCc1nc2ccccc2c(=O)n1NC(=O)c1c(O)c2cccc3c2n(c1=O)CC3` was -6.2%.
